# Test results as given in the supplement of paper PMC10849652.
# Targets with a hit are over-represented here; the source holds about 8,800 in all. About 0.5% of all pairs of compound and target were hits. Values without a mark were called inactive.
# Tests used:
# Assay in all cases: log2 fold change, soluble protein after heating vs DMSO (PISA); higher = thermal stabilisation; K562 lysate, 10 uM; active = over 0.2 and 3.5 SD of the protein, either way, in both replicates (recomputed)
# [1] = compound: CCCS(=O)(=O)Nc1ccc(F)c(C(=O)c2c[nH]c3ncc(-c4ccc(Cl)cc4)cc23)c1F [vemurafenib]
# Outline: (§1)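 Quantification was by TMTpro 16plex LC-MS/MS with equalised channel sums, applied to the supernatant after 21,000xg for 90 min. Samples were crude K562 extract at 1 mg/mL protein in PBS pH 7.4 with 1 mM MgCl2, treated with 10 μM compound for 30 min, heated for 3 min across 48°C-58°C, pooled and brought to 0.5% NP-40 at 4°C. Values are log-two fold changes in thermal stability relative to solvent controls, from duplicates.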
# [2] = compound: CCCS(=O)(=O)Nc1ccc(F)c(C(=O)c2c[nH]c3ncc(Cl)cc23)c1F
# Outline: as §1
# [3] = compound: CCN(CCCOc1ccc2c(Nc3cc(CC(=O)Nc4cccc(F)c4)[nH]n3)ncnc2c1)CCOP(=O)(O)O [barasertib]
# Outline: as §1
# [4] = compound: CC[C@@H]1C(=O)N(C)c2cnc(Nc3ccc(C(=O)NC4CCN(C)CC4)cc3OC)nc2N1C1CCCC1
# Outline: as §1
# [5] = compound: CC[C@@H]1C(=O)N(C)c2cnc(Nc3ccc(C(=O)N[C@H]4CC[C@H](N5CCN(CC6CC6)CC5)CC4)cc3OC)nc2N1C(C)C [volasertib]
# Outline: as §1
# [6] = compound: CCn1c(C(=O)N(C2CC2)C2CC2)cc2c3c(ncn3C)c(Nc3cc(C)n(C)n3)nc21
# Outline: as §1
# [7] = compound: CCn1cc(-c2ccnc3[nH]c(-c4cccc(CN(C)C)c4)cc23)c(-c2ccc(NC(=O)N(C)C)cc2)n1
# Outline: as §1
# [8] = compound: CN1CCC(CNc2ccc3ncc(-c4cccc(OC(F)(F)F)c4)n3n2)CC1
# Outline: as §1
# [9] = compound: CN1CCN(CCOc2cc(OC3CCOCC3)c3c(Nc4c(Cl)ccc5c4OCO5)ncnc3c2)CC1 [saracatinib]
# Outline: as §1
# [10] = compound: CN1CCN(c2nc(C3=C(c4c[nH]c5ccccc45)C(=O)NC3=O)c3ccccc3n2)CC1 [sotrastaurin]
# Outline: as §1
# UniProt O60337, sequence (O60337 whole entry, looked up): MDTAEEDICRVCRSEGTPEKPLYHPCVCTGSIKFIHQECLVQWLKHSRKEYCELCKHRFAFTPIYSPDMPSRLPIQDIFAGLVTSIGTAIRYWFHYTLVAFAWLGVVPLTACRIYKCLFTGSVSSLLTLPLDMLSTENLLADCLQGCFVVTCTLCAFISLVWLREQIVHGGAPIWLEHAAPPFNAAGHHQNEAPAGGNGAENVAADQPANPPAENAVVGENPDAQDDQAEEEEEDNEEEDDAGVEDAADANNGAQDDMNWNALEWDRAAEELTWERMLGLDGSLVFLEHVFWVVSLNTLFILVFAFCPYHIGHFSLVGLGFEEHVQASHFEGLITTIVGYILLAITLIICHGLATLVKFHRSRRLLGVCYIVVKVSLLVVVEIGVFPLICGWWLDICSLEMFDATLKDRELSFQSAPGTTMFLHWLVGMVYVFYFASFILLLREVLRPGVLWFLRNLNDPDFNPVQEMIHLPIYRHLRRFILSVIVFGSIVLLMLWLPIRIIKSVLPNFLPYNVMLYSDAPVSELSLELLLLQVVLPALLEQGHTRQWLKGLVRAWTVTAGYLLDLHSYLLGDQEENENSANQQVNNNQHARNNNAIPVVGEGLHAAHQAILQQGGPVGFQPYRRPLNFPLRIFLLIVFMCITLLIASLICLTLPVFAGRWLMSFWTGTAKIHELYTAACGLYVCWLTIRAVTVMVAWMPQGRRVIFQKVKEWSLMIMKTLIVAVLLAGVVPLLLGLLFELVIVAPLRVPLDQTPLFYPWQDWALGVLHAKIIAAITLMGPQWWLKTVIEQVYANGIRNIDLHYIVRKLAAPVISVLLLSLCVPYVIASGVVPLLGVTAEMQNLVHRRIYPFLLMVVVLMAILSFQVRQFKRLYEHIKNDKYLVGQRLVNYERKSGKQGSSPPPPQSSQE
# UniProt P53667, sequence (P53667 whole entry, looked up): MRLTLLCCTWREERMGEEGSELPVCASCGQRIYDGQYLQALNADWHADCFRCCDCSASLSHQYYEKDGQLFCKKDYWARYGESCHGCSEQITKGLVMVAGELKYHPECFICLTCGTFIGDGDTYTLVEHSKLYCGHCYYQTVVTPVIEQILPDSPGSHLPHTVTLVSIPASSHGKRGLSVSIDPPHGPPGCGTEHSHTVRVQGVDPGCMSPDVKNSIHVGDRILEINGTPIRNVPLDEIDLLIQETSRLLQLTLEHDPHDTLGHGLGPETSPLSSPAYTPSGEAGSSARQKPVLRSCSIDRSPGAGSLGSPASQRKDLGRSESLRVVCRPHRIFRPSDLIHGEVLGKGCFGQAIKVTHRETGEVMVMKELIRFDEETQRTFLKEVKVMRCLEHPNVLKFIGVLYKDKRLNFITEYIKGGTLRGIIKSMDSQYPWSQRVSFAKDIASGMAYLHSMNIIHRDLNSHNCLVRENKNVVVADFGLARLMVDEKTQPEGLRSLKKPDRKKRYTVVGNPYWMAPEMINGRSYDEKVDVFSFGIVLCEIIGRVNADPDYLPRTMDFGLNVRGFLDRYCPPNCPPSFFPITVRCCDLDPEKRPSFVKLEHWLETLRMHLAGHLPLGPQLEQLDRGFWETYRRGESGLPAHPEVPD
# UniProt P10620, sequence (P10620 whole entry, looked up): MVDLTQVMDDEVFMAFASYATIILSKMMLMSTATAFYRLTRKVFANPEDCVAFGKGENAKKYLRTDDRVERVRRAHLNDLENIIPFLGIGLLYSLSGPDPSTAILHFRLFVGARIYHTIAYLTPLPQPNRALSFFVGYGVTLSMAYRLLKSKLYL
# UniProt Q9UFC0, sequence (Q9UFC0 whole entry, looked up): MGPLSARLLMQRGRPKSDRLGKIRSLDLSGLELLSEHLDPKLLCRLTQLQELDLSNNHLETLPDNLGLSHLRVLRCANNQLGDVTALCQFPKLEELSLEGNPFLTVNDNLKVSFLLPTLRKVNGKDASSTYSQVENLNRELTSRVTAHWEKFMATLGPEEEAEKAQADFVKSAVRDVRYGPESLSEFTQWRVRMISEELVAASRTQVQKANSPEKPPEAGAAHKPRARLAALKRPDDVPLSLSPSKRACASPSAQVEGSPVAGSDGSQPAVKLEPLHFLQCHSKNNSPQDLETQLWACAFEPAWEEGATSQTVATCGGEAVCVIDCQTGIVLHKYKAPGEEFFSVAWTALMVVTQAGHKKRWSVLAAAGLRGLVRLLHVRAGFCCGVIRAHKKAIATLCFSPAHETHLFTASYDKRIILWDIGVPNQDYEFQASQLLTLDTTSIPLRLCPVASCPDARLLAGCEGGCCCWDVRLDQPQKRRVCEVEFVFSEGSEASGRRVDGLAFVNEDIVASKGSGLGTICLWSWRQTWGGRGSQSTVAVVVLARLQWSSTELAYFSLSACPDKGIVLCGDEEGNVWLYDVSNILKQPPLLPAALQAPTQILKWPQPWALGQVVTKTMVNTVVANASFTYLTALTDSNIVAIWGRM
# UniProt O14880, sequence (O14880 whole entry, looked up): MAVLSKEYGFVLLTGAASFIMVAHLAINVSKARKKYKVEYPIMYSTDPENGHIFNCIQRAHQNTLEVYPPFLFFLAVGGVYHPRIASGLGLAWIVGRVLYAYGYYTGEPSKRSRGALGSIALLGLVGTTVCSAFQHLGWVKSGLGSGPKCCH
# UniProt Q8TC05, sequence (Q8TC05 whole entry, looked up): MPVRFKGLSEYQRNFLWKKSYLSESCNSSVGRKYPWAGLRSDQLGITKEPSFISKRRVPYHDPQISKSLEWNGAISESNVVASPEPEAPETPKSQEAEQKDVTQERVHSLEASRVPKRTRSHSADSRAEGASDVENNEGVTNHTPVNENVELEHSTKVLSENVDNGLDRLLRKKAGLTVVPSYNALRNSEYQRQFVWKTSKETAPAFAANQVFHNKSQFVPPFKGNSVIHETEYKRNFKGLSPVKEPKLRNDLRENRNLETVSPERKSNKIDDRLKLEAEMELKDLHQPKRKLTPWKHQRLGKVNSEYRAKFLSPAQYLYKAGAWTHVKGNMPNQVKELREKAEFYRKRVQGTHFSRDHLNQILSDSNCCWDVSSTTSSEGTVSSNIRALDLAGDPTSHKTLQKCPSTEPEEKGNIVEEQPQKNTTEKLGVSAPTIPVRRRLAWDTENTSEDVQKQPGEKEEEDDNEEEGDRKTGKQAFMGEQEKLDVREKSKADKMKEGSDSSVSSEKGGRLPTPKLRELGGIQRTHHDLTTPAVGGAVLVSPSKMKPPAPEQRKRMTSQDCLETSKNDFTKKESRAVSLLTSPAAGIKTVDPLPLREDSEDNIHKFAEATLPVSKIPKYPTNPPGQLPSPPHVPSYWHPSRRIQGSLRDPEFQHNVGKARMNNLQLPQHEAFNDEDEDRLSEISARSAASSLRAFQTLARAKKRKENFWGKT
# UniProt Q8N5J2, sequence (Q8N5J2 whole entry, looked up): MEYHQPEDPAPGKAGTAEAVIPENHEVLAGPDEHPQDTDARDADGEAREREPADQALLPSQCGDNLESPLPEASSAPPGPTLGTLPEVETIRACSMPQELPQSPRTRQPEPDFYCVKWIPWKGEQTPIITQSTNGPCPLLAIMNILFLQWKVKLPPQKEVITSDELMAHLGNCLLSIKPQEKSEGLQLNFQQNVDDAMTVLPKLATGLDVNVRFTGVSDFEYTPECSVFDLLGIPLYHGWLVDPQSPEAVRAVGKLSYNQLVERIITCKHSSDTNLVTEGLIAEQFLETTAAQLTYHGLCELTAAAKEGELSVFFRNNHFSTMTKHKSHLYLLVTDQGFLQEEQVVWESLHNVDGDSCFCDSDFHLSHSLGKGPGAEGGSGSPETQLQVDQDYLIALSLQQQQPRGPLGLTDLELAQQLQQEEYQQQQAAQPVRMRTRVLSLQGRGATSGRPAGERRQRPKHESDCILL
# UniProt P49916, sequence (P49916 whole entry, looked up): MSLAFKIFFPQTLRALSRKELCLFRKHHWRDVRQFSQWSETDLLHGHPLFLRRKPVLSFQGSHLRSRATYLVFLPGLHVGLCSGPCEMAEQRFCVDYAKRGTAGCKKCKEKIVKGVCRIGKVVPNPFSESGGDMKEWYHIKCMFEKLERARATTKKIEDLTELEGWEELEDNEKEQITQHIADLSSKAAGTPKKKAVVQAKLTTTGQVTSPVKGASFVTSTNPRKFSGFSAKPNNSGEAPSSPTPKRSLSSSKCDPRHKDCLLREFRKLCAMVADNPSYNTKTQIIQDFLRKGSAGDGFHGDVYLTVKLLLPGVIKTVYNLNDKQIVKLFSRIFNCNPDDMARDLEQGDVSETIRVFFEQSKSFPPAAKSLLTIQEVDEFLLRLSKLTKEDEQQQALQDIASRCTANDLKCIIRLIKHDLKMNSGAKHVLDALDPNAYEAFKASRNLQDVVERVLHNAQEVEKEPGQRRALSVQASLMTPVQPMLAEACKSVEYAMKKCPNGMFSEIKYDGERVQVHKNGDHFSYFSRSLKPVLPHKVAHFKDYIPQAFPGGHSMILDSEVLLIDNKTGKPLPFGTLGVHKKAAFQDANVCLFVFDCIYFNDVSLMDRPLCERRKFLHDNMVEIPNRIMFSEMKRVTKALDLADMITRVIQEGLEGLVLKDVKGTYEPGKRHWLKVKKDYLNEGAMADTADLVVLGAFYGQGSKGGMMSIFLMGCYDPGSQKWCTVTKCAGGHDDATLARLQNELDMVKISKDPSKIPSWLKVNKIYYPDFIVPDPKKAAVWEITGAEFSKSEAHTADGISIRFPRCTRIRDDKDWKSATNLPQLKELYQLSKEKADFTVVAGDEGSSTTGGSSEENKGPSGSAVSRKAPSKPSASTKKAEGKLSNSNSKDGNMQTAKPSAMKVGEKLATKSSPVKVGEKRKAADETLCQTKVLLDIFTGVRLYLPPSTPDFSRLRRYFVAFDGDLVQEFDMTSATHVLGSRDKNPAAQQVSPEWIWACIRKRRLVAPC
Target,log2 fold change [1],log2 fold change [2],log2 fold change [3],log2 fold change [4],log2 fold change [5],log2 fold change [6],log2 fold change [7],log2 fold change [8],log2 fold change [9],log2 fold change [10]
MLH1 (UniProt P40692),0.042,-0.039,0.014,0.013,-0.002,0.014,-0.029,-0.023,0.051,0.02
MGST3 (UniProt O14880),0.012,0.01,-0.056,0.078,0.076,0.006,0.286 (active),-0.082,-0.017,-0.015
MGST1 (UniProt P10620),0.015,0.018,0.027,0.097,0.07,-0.036,0.279 (active),-0.069,0.068,-0.013
KMT2A isoform 3 (UniProt Q03164),0.044,-0.033,0.042,-0.035,-0.054,-0.058,-0.093,-0.01,-0.069,0.034
MRPL19 (UniProt P49406),0.026,0.029,0.001,-0.139,-0.056,0,0.026,-0.053,0.016,-0.016
LTN1 isoform 3 (UniProt O94822),0.005,0.022,0.034,-0.06,-0.041,-0.004,0.035,-0.106,0.04,0.03
MAPK14 isoform 2 (UniProt Q16539),0.189,0.046,0.079,-0.076,-0.078,0.003,0.303,-0.101,0.192,-0.029
MRPL15 (UniProt Q9P015),0.004,0.025,-0.04,0.024,-0.018,-0.062,-0.509 (active),0.174,-0.07,0.023
LIG3 (UniProt P49916),-0.029,-0.003,0.019,-0.127,-0.028,0.031,-0.033,-0.011,0.018,0.009
MAPKAPK2 (UniProt P49137),0.011,-0.043,0,-0.015,-0.032,0.009,-0.032,0.002,-0.037,-0.015
KPNA2 (UniProt P52292),0.001,0,0.05,-0.037,-0.051,0.004,-0.033,-0.041,0.005,0.038
KIF3C (UniProt O14782),0.565,-0.213,,-0.296,0.186,0.018,-0.138,-0.037,0.02,-0.022
KLHL12 isoform 2 (UniProt Q53G59),0.038,0.061,-0.413 (active),,-0.045,0.118,,,0.064,-0.045
LARS2 (UniProt Q15031),-0.015,0.007,0.077,-0.103,-0.081,0.061,0.024,-0.073,0.029,0.072
LRIF1 (UniProt Q5T3J3),0.213,-0.005,,-0.009,0.042,0.006,0.105,0.044,0.046,0.001
MDM1 (UniProt Q8TC05),0.024,0.053,,-0.05,0.024,0.075,-1.5 (active),0.512 (active),0.013,
MAP4K2 (UniProt Q12851),0.198,-0.038,0.009,-0.009,-0.035,-0.023,-0.317,0.105,0.005,0.053
MCMBP isoform 2 (UniProt Q9BTE3),-0.039,0.081,-0.096,0.059,-0.004,0.047,,,-0.036,-0.015
MAP4K5 (UniProt Q9Y4K4),0.185,-0.011,0.23,,-0.069,0.014,0,-0.007,0.01,
LRWD1 (UniProt Q9UFC0),0.009,-0.013,-0.021,-0.016,-0.017,0.023,-0.003,0.036,0.025,0.03
MMS22L (UniProt Q6ZRQ5),-0.044,0.013,0.083,-0.182,-0.119,,0.077,-0.083,0.092,0.012
KRIT1 (UniProt O00522),-0.084,0.051,-0.084,-0.009,0.036,-0.052,,,-0.103,0.049
LAP3 (UniProt P28838),0.107,0.024,-0.002,0.195,0.054,-0.095,-0.495 (active),0.36 (active),0.082,0.042
LIMK1 (UniProt P53667),0.234,0.179,0.007,-0.195,-0.215,0.108,-0.104,-0.028,-0.022,-0.15
MAST2 (UniProt Q6P0Q8),0.134,-0.062,0.105,0.068,0.045,-0.127,0.102,0.06,0.056,-0.024
MINDY1 isoform 3 (UniProt Q8N5J2),-0.049,-0.26,-0.201,0.059,-0.041,-0.106,,,0.076,0.074
MOCS1 isoform 8 (UniProt Q9NZB8),0.063,0.022,0.166,-0.043,-0.004,-0.015,-0.063,-0.013,0.006,-0.018
KIF14 (UniProt Q15058),0.027,0.021,0.143,0.052,-0.071,-0.005,-0.046,0.05,0.016,0.01
MARCHF6 (UniProt O60337),0.043,0.052,0.233,0.038,0.078,,-0.023,0.013,-0.13,0.034
MRPL35 (UniProt Q9NZE8),0.091,-0.001,0.021,,0.013,0.005,-0.124,-0.011,0.04,-0.019
